# Test results: PMC5540273 (PLoS ONE, 2017)
# Test system: T1, YSK4
# T1 construct: gene MAP3K19
# Details: concentration: 1 μM, replicates: in singlicate; n = 1
# 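Note: KINOMEscan kinase panel screen.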
row,Structure (SMILES),%Inh [%]
1,Cc1ccc(-c2nc(Nc3ccncc3)c3ccccc3n2)s1 [GSK189015],0
2,CNc1nc(-c2ccc3c(N)n[nH]c3c2)cc(N2C[C@@H](C(=O)NC3CCCCC3)OC[C@H]2C)n1 [GSK2375584],15
3,Cn1cnc2c(N)ncnc21 [SKF-97623],0
4,Fc1ccc(-c2nc[nH]c2-c2ccncc2)cc1 [SB-217360],22
5,COc1cccc(NC(=O)Nc2ccc(C)c(-c3ccc(C(=O)Nc4ccncc4)cc3)c2)c1 [GSK1398474],24
6,Nc1ncnc2occ(-c3ccc4c(c3)CCN4C(=O)Cc3cc(F)ccc3F)c12 [GSK2645446],66
7,COc1ccc(CSc2nnc(-c3ccc4nccn4c3)o2)cc1C(F)(F)F,92.3
8,Cc1cccc2c(-c3ccncn3)c(-c3ccc(F)cc3)nn12 [GW515532],16
9,Cc1ccccc1-c1cc(-c2c[nH]nc2-c2ccccn2)ccn1 [GW680061],14
10,CCCCc1nn2ncccc2c1-c1ccnc(NC2CC2)n1 [GW684374],18
11,CCn1c(-c2ccccc2)nc2cnccc21 [SB-733416],0
12,Cn1cncc1-c1cc2c(Nc3ccc(OCc4ccccc4)cc3)ncnc2cn1 [GW281179],27
13,Cc1c(Cn2c3ccccc3n3c(=O)cc(N4CCOCC4)nc23)cccc1C(F)(F)F [GSK2306394],7
14,CS(=O)(=O)CCNCc1nc(-c2ccc3ncnc(Nc4ccc(OCc5ccccc5)c(Cl)c4)c3c2)cs1.Cl [GW582764],30
15,COC(=O)C(NC(=O)NC1CCN(c2ccnc(Nc3ccc(F)cc3)n2)C1)c1ccccc1 (stereo not shown) [GSK1379712],32
16,Cc1ccc(NC(=O)Nc2ccc(Cl)c(C(F)(F)F)c2)cc1-c1ccc(C(=O)Nc2ccncc2)cc1 [GSK1398470],72
17,COc1ccc(-c2coc3ccc(-c4nnc(C)o4)cc23)cc1,0
18,COC(=O)c1cccc(NC(=O)NC2CCN(c3ccnc(Nc4ccc(OC)cc4)n3)C2)c1 (stereo not shown) [GSK1379746],22
19,CC(=O)c1c(C)c2cnc(Nc3ccn(C)n3)nc2n(C2CCCC2)c1=O,18

row,Structure (SMILES),%Inh [%]
1,CC(=O)c1c(C)c2cnc(Nc3ccc(N4CCNCC4)cn3)nc2n(C2CCCC2)c1=O,10
2,CNC(=O)c1ccc(C)c(-n2c(C)cc(OCc3ccc(F)cc3F)c(Br)c2=O)c1,0
3,FC(F)(F)c1ccccc1-c1cc(-c2c[nH]nc2-c2ccccn2)ccn1 [GW679396],0
4,CCn1c(-c2c(N)noc2C)nc2cnccc21 [SB-737856],44
5,Fc1ccc(-c2nn3cccc(F)c3c2-c2ccncc2)cc1 [GW475620],14
6,CS(=O)(=O)Cc1ccc(Nc2nccc(-c3c(-c4cccc(NC(=O)C5CCCCC5)c4)nn4ncccc34)n2)cc1 [GSK350559],16
7,CC(C)c1cc(-c2ccc3c(N)n[nH]c3c2)nc(N)n1 [GSK2250882],33
8,Nc1cccc(-c2ccc3c(N)n[nH]c3c2)n1 [GSK2192730],83
9,COc1nccc(-c2c(-c3ccc(F)cc3)ncn2CCCN2CCOCC2)n1 [SB-282852],0
10,Cc1ccc(NC(=O)Nc2ccccc2)cc1-c1ccc(C(=O)Nc2ccncc2)cc1 [GSK1398471],94.6
11,O=C(Nc1n[nH]c2nc(-c3cccs3)c(Br)cc12)C1CC1 [SB-735297],95.3
12,O=C(Nc1n[nH]c2nc(-c3cccs3)c(Br)cc12)C1CCCC1 [SB-743341],0
13,O=c1cc(N2CCOCC2)nc2n(Cc3ccccc3F)ccn12 [GSK2297428],33
14,Cl.Cl.Cl.N#Cc1ccc(CCNc2nccc(-c3cccc(CN4CCNCC4)c3)n2)cc1 [GSK2137462],10
15,CSc1ccc(-c2nc3n(c2-c2ccncc2)CCC3)cc1 [SKF-105561],7
16,Cc1ccc(NC(=O)Nc2ccccc2F)cc1-c1ccc(C(=O)Nc2ccncc2)cc1 [GSK1398477],86
17,CCc1ccc(-c2ccc3c(c2)-c2n[nH]cc2S(=O)(=O)N3C)cc1,0
18,COc1ccc(Nc2nccc(N3CCC(NC(=O)c4cc5ccccc5s4)C3)n2)cc1 (stereo not shown) [GSK1379738],47
